Laboratory results: PubChem BioAssay (NCI)
Where “and” joins values, the source holds several entries; their conditions need not be identical. Identical values can stand only once. About 83,000 compounds went through this panel and 20% of them were active in at least one assay; those are over-represented in the sample as a whole.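 Single-dose data. Exposure time 48 hours. Values below 10 considered active.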 Calls of active or inactive are those of the source.

Assays:
Test in all cases: NCI-60 one-dose screen, 48 h (100 = growth as untreated, 0 = no growth, -100 = all killed)
Details in all cases: 10 µM unless noted
T-47D breast = system: T-47D breast
BT-549 breast = system: BT-549 breast
MDA-MB-435 melanoma = system: MDA-MB-435 melanoma
SW-620 colon = system: SW-620 colon
HCT-116 colon = system: HCT-116 colon
HCC-2998 colon = system: HCC-2998 colon
KM12 colon = system: KM12 colon
MDA-MB-468 breast = system: MDA-MB-468 breast
MCF7 breast = system: MCF7 breast

Measured: growth

N#Cc1ccc(C(=O)CSc2nc3c(c(Nc4ccc(S(N)(=O)=O)cc4)n2)CCC3)cc1
inactive: T-47D breast 71.7% | BT-549 breast 83.3% | MDA-MB-435 melanoma 86.6% | SW-620 colon 47.8% | HCT-116 colon 15.7% | HCC-2998 colon 15.8% | KM12 colon 64.2% | MDA-MB-468 breast 60.4%

O=C(Nc1ccc(-c2ccc3c(c2)NC(=O)/C3=C\c2ccc[nH]2)cc1)Nc1cccc(Cl)c1
inactive: MDA-MB-435 melanoma 10.1% | SW-620 colon 13.9%
active: T-47D breast -1.23% | BT-549 breast -1.48% | MCF7 breast -9.34% | HCT-116 colon 2.08% | HCC-2998 colon -24.2% | KM12 colon -22.3% | MDA-MB-468 breast -55.5%

Cc1ccc(Cl)cc1NC(=O)Nc1nc2ccc([N+](=O)[O-])cc2s1
active: T-47D breast -19.7% | BT-549 breast -30.3% | MDA-MB-435 melanoma -18.2% | SW-620 colon -21.9% | HCT-116 colon -37.7% | HCC-2998 colon -10.1% | KM12 colon -2.73%

O=C1C=CC(=CC=C2N(Cc3ccc4ccccc4c3)c3ccccc3N2Cc2ccc3ccccc3c2)C=C1
5.78% (active) and 27.5% (inactive): T-47D breast
12.5% (inactive) and 8.75% (active): MDA-MB-435 melanoma
active: MDA-MB-468 breast -48.9% and -28.9%
inactive: SW-620 colon 29.1% and 19.4% | HCT-116 colon 10.7% and 14.7% | HCC-2998 colon 21.1% and 33.1% | KM12 colon 33.8% and 11.2%
9.59% (active) and 29.8% (inactive): BT-549 breast

Cn1cc(-c2cc(N)n3nc(-c4c[nH]c5ccccc45)cc3n2)c2cc(Cl)ccc21
active: T-47D breast -77.5% | BT-549 breast -3.57% | MDA-MB-435 melanoma -51.7% | SW-620 colon -84.9% | HCT-116 colon -73.4% | HCC-2998 colon -80% | KM12 colon -70.5% | MDA-MB-468 breast -83.2%

C=CC(=O)N1CCN(c2ccc3nc4c(nc3c2C(F)(F)F)C(=O)c2ncccc2C4=O)CC1
inactive: BT-549 breast 10.1%
active: T-47D breast -4.37% | MDA-MB-435 melanoma -71.1% | SW-620 colon 4.1% | HCT-116 colon -25.7% | HCC-2998 colon 5.17% | KM12 colon 9.15% | MDA-MB-468 breast -69.3%

O=C1NC(=S)/C(=C/c2cn(-c3ccccc3)nc2-c2ccccc2)S1
inactive: MDA-MB-435 melanoma 24.6% | SW-620 colon 39.3% | HCT-116 colon 18.6% | HCC-2998 colon 29.2% | KM12 colon 19.4% | MDA-MB-468 breast 22.3%
active: T-47D breast 0.334% | BT-549 breast -9.85% | MCF7 breast 3.28%

CCOc1ccccc1NC(=O)N/C(N)=N/c1nc2ccccc2s1
active: MDA-MB-435 melanoma -21.6% | HCT-116 colon -5.6% | KM12 colon -0.458%
inactive: T-47D breast 41.5% | BT-549 breast 23.1% | SW-620 colon 25.5% | HCC-2998 colon 13.1%

Cc1ccc(S(=O)(=O)N(CCn2ccnc2[N+](=O)[O-])CCn2ccnc2[N+](=O)[O-])cc1
inactive: T-47D breast 100% | BT-549 breast 119% | MDA-MB-435 melanoma 98.7% | SW-620 colon 100% | MCF7 breast 100% | HCT-116 colon 102% | HCC-2998 colon 114% | KM12 colon 105% | MDA-MB-468 breast 96.4%

CC(=O)Nc1ccc(S(=O)(=O)Nc2ccc(-c3ccc4c(c3)NC(=O)/C4=C\c3ccc[nH]3)cc2)cc1
active: MDA-MB-468 breast -7.1%
inactive: T-47D breast 20.7% | BT-549 breast 42.6% | MDA-MB-435 melanoma 99.7% | SW-620 colon 114% | MCF7 breast 14.4% | HCT-116 colon 87.1% | HCC-2998 colon 96.9% | KM12 colon 51.6%

CCCCCCCCc1ccc(C(=O)Nc2ccc(C)c(OP(=O)(O)O)c2)cc1
inactive: T-47D breast 90% | BT-549 breast 88.9% | MDA-MB-435 melanoma 102% | SW-620 colon 103% | MCF7 breast 88.3% | HCT-116 colon 106% | HCC-2998 colon 125% | KM12 colon 95.5% | MDA-MB-468 breast 104%

COc1c(B(O)O)cccc1-c1nc2ccc3cn[nH]c3c2c2c1CCCC2
inactive: T-47D breast 70.6% | BT-549 breast 30.7% | MDA-MB-435 melanoma 84.2% | SW-620 colon 53.6% | HCT-116 colon 28.8% | HCC-2998 colon 86.9% | KM12 colon 62.3% | MDA-MB-468 breast 10.5%

O=C(NC(=S)N1CCN(c2ncnc3c2cnn3-c2ccccc2)CC1)c1ccc(F)cc1
inactive: T-47D breast 66.6% | BT-549 breast 86.2% | MDA-MB-435 melanoma 77.2% | SW-620 colon 76.6% | MCF7 breast 52.4% | HCT-116 colon 55.1% | HCC-2998 colon 99.1% | KM12 colon 79.7% | MDA-MB-468 breast 66.7%

Nc1nn2c(-c3cc4cc(Br)ccc4oc3=O)ccnc2c1N=Nc1ccc(S(N)(=O)=O)cc1
inactive: T-47D breast 77% | BT-549 breast 128% | MDA-MB-435 melanoma 78.5% | SW-620 colon 58.6% | HCT-116 colon 56% | HCC-2998 colon 54.8% | KM12 colon 48.3% | MDA-MB-468 breast 64.7%
